This is part of a sample that, as a whole, favours compounds with a hit. Of some 83,000 tested, about 20% had one in any assay.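 Interpretation: 100, growth as untreated; towards 0, rising growth inhibition; 0, no net growth; 0 to -100, cell death. Compounds scoring below 10 were considered active.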 The source made the active and inactive calls.
Experiments:
Assay in all cases: NCI-60 one-dose screen, 48 h (100 = growth as untreated, 0 = no growth, -100 = all killed)
Details in all cases: 10 µM unless noted
HCT-15 colon = system: HCT-15 colon
HT29 colon = system: HT29 colon
SNB-75 CNS = system: SNB-75 CNS
SNB-19 CNS = system: SNB-19 CNS
U251 CNS = system: U251 CNS
PC-3 prostate = system: PC-3 prostate
SK-MEL-5 melanoma = system: SK-MEL-5 melanoma
UACC-62 melanoma = system: UACC-62 melanoma
LOX IMVI melanoma = system: LOX IMVI melanoma
SK-MEL-28 melanoma = system: SK-MEL-28 melanoma
EKVX NSCLC = system: EKVX NSCLC
SN12C renal = system: SN12C renal
UO-31 renal = system: UO-31 renal
TK-10 renal = system: TK-10 renal
ACHN renal = system: ACHN renal
A498 renal = system: A498 renal
CCRF-CEM leukemia = system: CCRF-CEM leukemia
MOLT-4 leukemia = system: MOLT-4 leukemia
SK-MEL-2 melanoma = system: SK-MEL-2 melanoma
CAKI-1 renal = system: CAKI-1 renal

Measured: growth

COc1ccc(C(=O)/C=C/c2cccc(Nc3ccnc4cc(Cl)ccc34)c2)cc1
active: HT29 colon 1.05% | SNB-75 CNS -1.22% | U251 CNS 8.83% | SK-MEL-5 melanoma 7.89% | LOX IMVI melanoma 6.49% | UO-31 renal 6.64% | TK-10 renal -11%
inactive: HCT-15 colon 30.6% | SNB-19 CNS 51.3% | PC-3 prostate 33.7% | UACC-62 melanoma 27.8% | SK-MEL-28 melanoma 44.6% | EKVX NSCLC 50.9% | SN12C renal 25.7% | ACHN renal 29.6% | A498 renal 39.7% | CCRF-CEM leukemia 37.2% | MOLT-4 leukemia 42.3%

COc1ccc(-c2ccc(O)c(C(=O)/C=C/c3cc(OC)c(OC)c(OC)c3)c2)cc1
inactive: HCT-15 colon 76.6% | HT29 colon 75% | SNB-75 CNS 96.9% | SNB-19 CNS 99.4% | U251 CNS 78% | PC-3 prostate 61.8% | SK-MEL-5 melanoma 71.7% | UACC-62 melanoma 67.1% | LOX IMVI melanoma 62.5% | SK-MEL-2 melanoma 84.4% | EKVX NSCLC 79.8% | SN12C renal 94.6% | UO-31 renal 59.7% | TK-10 renal 103% | ACHN renal 85.7% | CAKI-1 renal 86.5% | A498 renal 124% | CCRF-CEM leukemia 24.2% | MOLT-4 leukemia 34.3%

Cc1cc(-c2ccccc2)cc(C)n1
inactive: HCT-15 colon 105% | HT29 colon 99% | SNB-75 CNS 86.1% | SNB-19 CNS 99.4% | U251 CNS 103% | PC-3 prostate 96.6% | SK-MEL-5 melanoma 106% | UACC-62 melanoma 103% | SK-MEL-28 melanoma 107% | SK-MEL-2 melanoma 98.1% | EKVX NSCLC 116% | UO-31 renal 78.6% | TK-10 renal 103% | ACHN renal 106% | CAKI-1 renal 103% | A498 renal 116% | CCRF-CEM leukemia 102% | MOLT-4 leukemia 100%

CC(=O)N1N=C(c2ccc(C(F)(F)F)cc2)CC1c1ccc2c(c1)OCO2 (configuration not stated)
inactive: HCT-15 colon 81.1% | HT29 colon 47.4% | SNB-75 CNS 90% | SNB-19 CNS 91% | U251 CNS 94.6% | PC-3 prostate 73.9% | SK-MEL-5 melanoma 95% | UACC-62 melanoma 65% | SK-MEL-28 melanoma 95.4% | SK-MEL-2 melanoma 76.2% | EKVX NSCLC 81.4% | SN12C renal 83.5% | UO-31 renal 55.9% | TK-10 renal 100% | ACHN renal 95.7% | CAKI-1 renal 70.8% | A498 renal 103% | CCRF-CEM leukemia 83.3% | MOLT-4 leukemia 77.9%

[N-]=[N+]=NCc1cccc(/C(O)=C/C(=O)C(=O)O)c1
inactive: HCT-15 colon 113% | HT29 colon 83.9% | SNB-75 CNS 73.6% | SNB-19 CNS 101% | U251 CNS 103% | PC-3 prostate 97.3% | SK-MEL-5 melanoma 106% | UACC-62 melanoma 92.4% | SK-MEL-28 melanoma 82.1% | SK-MEL-2 melanoma 72.8% | EKVX NSCLC 120% | SN12C renal 90.4% | TK-10 renal 107% | ACHN renal 107% | CAKI-1 renal 131% | A498 renal 108% | CCRF-CEM leukemia 75.2%
active: MOLT-4 leukemia -100%

CC1c2ccccc2-c2ccccc2N1C (configuration not stated)
inactive: HCT-15 colon 102% | HT29 colon 102% | SNB-75 CNS 105% | SNB-19 CNS 97.3% | U251 CNS 99.2% | PC-3 prostate 83.9% | SK-MEL-5 melanoma 107% | UACC-62 melanoma 86.6% | SK-MEL-28 melanoma 119% | SK-MEL-2 melanoma 101% | EKVX NSCLC 124% | SN12C renal 89.6% | UO-31 renal 70.7% | TK-10 renal 94.3% | ACHN renal 103% | CAKI-1 renal 95.7% | CCRF-CEM leukemia 101% | MOLT-4 leukemia 103%

N#Cc1c(NC(=O)c2ccco2)[n+]([O-])c2cc(Cl)c(Cl)cc2[n+]1[O-]
active: MOLT-4 leukemia 1.53%
inactive: HCT-15 colon 111% | HT29 colon 103% | SNB-75 CNS 103% | SNB-19 CNS 111% | U251 CNS 102% | PC-3 prostate 125% | SK-MEL-5 melanoma 94.8% | UACC-62 melanoma 85.2% | SK-MEL-28 melanoma 104% | SK-MEL-2 melanoma 89.9% | EKVX NSCLC 82.4% | SN12C renal 94.1% | TK-10 renal 163% | ACHN renal 110% | CAKI-1 renal 134% | A498 renal 109%

CC(NC(=O)Oc1cccc2ccccc12)c1ccccc1 (configuration not stated)
inactive: HCT-15 colon 100% | HT29 colon 104% | SNB-75 CNS 87.4% | SNB-19 CNS 105% | U251 CNS 90.7% | PC-3 prostate 84.9% | SK-MEL-5 melanoma 97% | UACC-62 melanoma 89.2% | LOX IMVI melanoma 87.2% | SK-MEL-2 melanoma 107% | EKVX NSCLC 107% | SN12C renal 97.4% | UO-31 renal 61.1% | TK-10 renal 105% | ACHN renal 98.9% | CAKI-1 renal 121% | A498 renal 106% | MOLT-4 leukemia 68.9%

c1ccc(N2c3nc4ccccc4cc3Sc3cc4ccccc4nc32)nc1
inactive: HCT-15 colon 95.6% | HT29 colon 104% | SNB-75 CNS 109% | SNB-19 CNS 97.8% | U251 CNS 85.7% | PC-3 prostate 72.5% | SK-MEL-5 melanoma 91.3% | UACC-62 melanoma 78.4% | SK-MEL-28 melanoma 115% | SK-MEL-2 melanoma 39.4% | EKVX NSCLC 68.9% | SN12C renal 76.1% | UO-31 renal 26.9% | TK-10 renal 114% | ACHN renal 92% | CAKI-1 renal 69% | A498 renal 73.2% | CCRF-CEM leukemia 87.5% | MOLT-4 leukemia 78%

COc1cc(/C=C/C(=O)CC(=O)/C=C/c2ccc(OC(=O)CCNC34CC5CC(CC(C5)C3)C4)c(OC)c2)ccc1OC(=O)CCNC12CC3CC(CC(C3)C1)C2
inactive: HCT-15 colon 46.9% | SNB-19 CNS 29.6% | U251 CNS 22.2% | PC-3 prostate 21% | SK-MEL-5 melanoma 25.3% | UACC-62 melanoma 43.2% | SK-MEL-2 melanoma 11.7% | EKVX NSCLC 21.6% | SN12C renal 23.8% | TK-10 renal 70% | ACHN renal 79.2% | CAKI-1 renal 49.1% | A498 renal 83.4%
active: HT29 colon -70.6% | SNB-75 CNS 7.02% | LOX IMVI melanoma 0.619% | CCRF-CEM leukemia -23.5% | MOLT-4 leukemia -25.1%

COC(=O)C1(NC(=O)CNC(=O)OCc2ccccc2)CCCC1
inactive: HCT-15 colon 103% | HT29 colon 108% | SNB-75 CNS 88.4% | SNB-19 CNS 96.5% | U251 CNS 105% | PC-3 prostate 103% | SK-MEL-5 melanoma 100% | UACC-62 melanoma 92.3% | SK-MEL-28 melanoma 102% | SK-MEL-2 melanoma 102% | EKVX NSCLC 98.2% | SN12C renal 95.4% | UO-31 renal 93.1% | TK-10 renal 99.9% | ACHN renal 105% | CAKI-1 renal 100% | A498 renal 96.9% | MOLT-4 leukemia 111%

COC(=O)[C@H](Cc1cnc[nH]1)NC(=O)[C@@H](NC(=O)Nc1cc(C(F)(F)F)cc(C(F)(F)F)c1)C(C)C
inactive: HCT-15 colon 35.4% [100 µM] | CAKI-1 renal 40.9% [100 µM]
active: HT29 colon -80.3% [100 µM] | SNB-75 CNS -95.3% [100 µM] | SNB-19 CNS -96.3% [100 µM] | U251 CNS -96.8% [100 µM] | PC-3 prostate -93.2% [100 µM] | SK-MEL-5 melanoma -91.5% [100 µM] | UACC-62 melanoma -96.2% [100 µM] | LOX IMVI melanoma -84.5% [100 µM] | SK-MEL-2 melanoma -93% [100 µM] | SN12C renal -96.3% [100 µM] | UO-31 renal -21.7% [100 µM] | TK-10 renal -95% [100 µM] | ACHN renal -58.3% [100 µM] | A498 renal -87.8% [100 µM] | MOLT-4 leukemia -45.5% [100 µM]

O=C(Nc1nc2c(C(F)(F)F)cccc2s1)c1cc(Cl)ccc1O
active: HT29 colon 0.653% | U251 CNS 3.11% | PC-3 prostate 3.52% | SK-MEL-5 melanoma -46.7% | UACC-62 melanoma -37.3% | LOX IMVI melanoma 5.52% | SN12C renal -4.79% | UO-31 renal -10.9% | ACHN renal 5.28% | A498 renal -36.9% | MOLT-4 leukemia -8.05%
inactive: HCT-15 colon 12.3% | SNB-75 CNS 14% | SNB-19 CNS 10.2% | EKVX NSCLC 11.1% | TK-10 renal 10.2% | CCRF-CEM leukemia 10.7%

O=C(NC1CCCCC1)c1ccc(Nc2ncnc3c2cnn3-c2ccccc2)cc1
inactive: HCT-15 colon 66.6% | HT29 colon 70.2% | SNB-19 CNS 48.7% | U251 CNS 40.2% | PC-3 prostate 53.3% | SK-MEL-5 melanoma 75.4% | UACC-62 melanoma 63.9% | SK-MEL-28 melanoma 62.2% | SK-MEL-2 melanoma 79.1% | SN12C renal 19% | UO-31 renal 57.7% | TK-10 renal 51% | ACHN renal 54.3% | CAKI-1 renal 62.3% | A498 renal 50.4% | CCRF-CEM leukemia 64.9% | MOLT-4 leukemia 89.5%
active: SNB-75 CNS -20.3%

O=C(Oc1ccccc1)C(Br)C(Br)c1ccccc1 (configuration not stated)
active: CAKI-1 renal -66.7% | CCRF-CEM leukemia -28.7% | MOLT-4 leukemia 7.62%
inactive: HCT-15 colon 95.4% | HT29 colon 54.5% | SNB-75 CNS 110% | SNB-19 CNS 104% | U251 CNS 75.7% | PC-3 prostate 55.4% | SK-MEL-5 melanoma 106% | UACC-62 melanoma 101% | LOX IMVI melanoma 82.2% | SK-MEL-2 melanoma 95.3% | EKVX NSCLC 136% | SN12C renal 109% | UO-31 renal 93.3% | TK-10 renal 83% | ACHN renal 78.2% | A498 renal 91.3%

COc1cc(/C=C/C(=O)C(C(=O)/C=C/c2ccc(OC(=O)CCNC34CC5CC(CC(C5)C3)C4)c(OC)c2)C(=O)CCNC23CC4CC(CC(C4)C2)C3)ccc1OC(=O)CCNC12CC3CC(CC(C3)C1)C2 (configuration not stated)
active: HCT-15 colon -18.2% | HT29 colon -71.6% | SNB-75 CNS -32.3% | U251 CNS 7.57% | SK-MEL-5 melanoma -36.8% | SK-MEL-28 melanoma -8.59% | SK-MEL-2 melanoma 7.68% | SN12C renal 5.02% | ACHN renal 6.38% | CCRF-CEM leukemia -36.4%
inactive: SNB-19 CNS 39.2% | PC-3 prostate 13.6% | UACC-62 melanoma 20.2% | EKVX NSCLC 19.6% | TK-10 renal 44.2% | CAKI-1 renal 18.6% | A498 renal 59.3%

O=C(COc1ccc(/C=C2\Oc3ccc4ccccc4c3C2=O)cc1)c1ccc([N+](=O)[O-])cc1
active: UO-31 renal 2.26% | CCRF-CEM leukemia -17.2%
inactive: HCT-15 colon 88.4% | HT29 colon 109% | SNB-75 CNS 91.3% | SNB-19 CNS 94.6% | U251 CNS 94.4% | PC-3 prostate 86.8% | SK-MEL-5 melanoma 92.3% | UACC-62 melanoma 91.7% | LOX IMVI melanoma 35.5% | SK-MEL-2 melanoma 48.6% | EKVX NSCLC 100% | SN12C renal 89.7% | TK-10 renal 117% | ACHN renal 107% | CAKI-1 renal 101% | A498 renal 103% | MOLT-4 leukemia 20.4%
